Test results: PubChem BioAssay (NCATS)
Activity calls are given as the source filed them. No rule for the calls is given here.
Potency is read from the fitted curve at half-maximal effect.

The compounds below were run on HIV-1 nucleocapsid protein NCp7 (binding to TG oligonucleotide) (assay: HIV Nucleocapsid (AID 346;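 also: potency is for inhibitors that block NC binding and lower polarization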)). Settings: HIV-1 NC / fluorescein-TGTGTGTG probe, fluorescence polarization.
Description: NCGC Assay Overview: HIV-1 nucleocapsid protein (HIV-1 NC) is a small (6.5 kDa) basic zinc-finger protein which participates in packaging of viral genomic RNA. The spacing and metal-chelating residues (3 Cys, 1 His) of the Cys-X2-Cys-X4-His-X4-Cys Zn fingers are conserved among all known retroviruses (J. Med. Chem. 1998, 41, 1371-1381). HIV-1 NC was assayed for its binding to the consensus sequence single-stranded 5'-TGTGTGTG. […] High salt was included to increase the stringency of binding and inhibitor screen. Reducing agents and zinc were present to stabilize the nucleocapsid zinc-finger protein.
NCGC Assay Protocol Summary: Buffer. Hepes pH 7.5, 250mM NaCl, 1uM ZnCl2. 0.004% polyethylene glycol 20000. TCEP (100 uM) and 2-Mercaptoethanol (5 mM), added fresh the day of the experiment. Reagents/Controls. 10 nM TG4xF only in columns 3 and 4 as negative control. 10 nM TG4xF/100 nM HIV-1 NC in columns 1, 2, 5-48. Titration of control compound NSC-13778 (from 20 mM, then 1:2) pin-transferred to column 2. Assay Steps. Two uL of reagents were dispensed to 1536-well Kalypsys black plates. The plates were centrifuged for 1 min at 1000 rpm. Compounds and controls (20 nL) were transferred via Kalypsys PinTool. The plates were incubated for 1 hr at room temperature, and then read on ViewLux (Perkin-Elmer). High-throughput CCD imager using fluorescein polarization filter set and 45 seconds exposure time.
In the case of `Cc1ccccc1-c1ccc2ncnc(NCc3cccs3)c2c1`, the Potency was > 20 µM (inactive). With `Fc1ccc(Nc2ccnc(-c3ccc4c(c3)OCO4)n2)cc1` the Potency was > 20 µM (inactive). In the case of `Cc1cnc(CNc2ccnc(-c3ccccc3C)n2)cn1`, the Potency was > 20 µM (inactive). For `COc1cccc(Nc2ncc3nc(-c4ccc(Cl)cc4)c(=O)n(C4CC4)c3n2)c1`, the Potency was > 4 µM (inactive). With `CN1CCN(c2ncc3nc(-c4cn(C)c5ccccc45)c(=O)n(CCc4ccccc4)c3n2)CC1` the Potency was > 4 µM (inactive). For `CN1CCN(c2ncc3ncc(=O)n(CCC#N)c3n2)CC1`, the Potency was > 20 µM (inactive). For `O=c1c(-c2ccccc2)nc2cnc(Nc3ccccc3)nc2n1Cc1cccs1`, the Potency was > 20 µM (inactive). With `COc1ccc2[nH]cc(CCNc3nc(-c4ccc(C(=O)N(C)C)cc4)nc4ccccc34)c2c1` the Potency was > 20 µM (inactive). For `O=c1cnc2cnc(N3CCNCC3)nc2n1Cc1cccs1`, the Potency was > 20 µM (inactive). In the case of `c1cncc(-c2cncnc2NCc2cccs2)c1`, the Potency was > 20 µM (inactive). In the case of `Cc1cnc(CNc2nc(-c3ccc(C(=O)N(C)C)cc3)nc3ccccc23)cn1`, the Potency was > 20 µM (inactive). With `COCCn1c(=O)c(-c2cn(C)c3ccccc23)nc2cnc(N3CCOCC3)nc21` the Potency was > 20 µM (inactive). For `c1ccc(Nc2nc(-c3ccoc3)nc3ccccc23)cc1`, the Potency was > 20 µM (inactive). In the case of `O=c1c(-c2ccccc2)nc2cnc(Oc3ccccc3)nc2n1Cc1cccs1`, the Potency was > 20 µM (inactive). For `Cn1c(=O)c(CCc2ccccc2)nc2cnc(N3CCOCC3)nc21`, the Potency was > 20 µM (inactive). For `COCCn1c(=O)c(-c2ccc(OC)cc2)nc2cnc(N3CCN(C)CC3)nc21`, the Potency was > 20 µM (inactive). For `COCCn1c(=O)c(-c2cccs2)nc2cnc(OC)nc21`, the Potency was > 20 µM (inactive). With `N#CCCn1c(=O)c(CCc2ccccc2)nc2cnc(N3CCOCC3)nc21` the Potency was > 20 µM (inactive). In the case of `CN(C)c1nc(-c2ccccc2C(F)(F)F)nc2ccccc12`, the Potency was > 20 µM (inactive). `Cc1cccc(CNc2cc(-c3cccc(C#N)c3)ncn2)c1` was tested, and the Potency was > 20 µM (inactive). In the case of `O=S(=O)(c1ccccc1)N1CCC2(CCCN(Cc3ccncc3)C2)CC1`, the Potency was > 20 µM (inactive). With `FC(F)(F)c1ccccc1-c1nc(-n2ccnc2)c2ccccc2n1` the Potency was > 20 µM (inactive). `O=c1cnc2cnc(Nc3ccccc3)nc2n1Cc1cccs1` was tested, and the Potency was > 20 µM (inactive). `Cc1cccc(CNc2ncncc2-c2ccc(C(=O)N(C)C)cc2)c1` was tested, and the Potency was > 20 µM (inactive). With `N#CCCn1c(=O)cnc2cnc(Nc3ccccc3)nc21` the Potency was > 20 µM (inactive). `CS(=O)(=O)N1CCC2(CC1)CN(Cc1cc(C(F)(F)F)cc(C(F)(F)F)c1)C2` was tested, and the Potency was > 20 µM (inactive). `Cc1cnc(CNc2ncncc2-c2ccccc2C)cn1` was tested, and the Potency was > 20 µM (inactive). For `CN(Cc1ccco1)c1nc(-c2cccc(C#N)c2)nc2ccccc12`, the Potency was > 20 µM (inactive). With `COc1ccc2[nH]cc(CCNc3ccnc(-c4ccc5c(c4)OCO5)n3)c2c1` the Potency was > 20 µM (inactive). With `COc1ccc2[nH]cc(CCNc3cc(-c4cccc(C#N)c4)ncn3)c2c1` the Potency was > 20 µM (inactive). In the case of `O=C(Nc1cccc(F)c1)N1CC2(CCN(C(=O)c3ccncc3)CC2)C1`, the Potency was > 20 µM (inactive). With `COc1ccccc1CN1CCCC2(CCN(C(=O)c3cnccn3)CC2)C1` the Potency was > 20 µM (inactive). For `CN(C)c1ncc2nc(CCc3ccccc3)c(=O)n(Cc3ccc(F)cc3)c2n1`, the Potency was > 20 µM (inactive). With `COc1ccc(-n2c(=O)c(C)nc3cnc(Oc4cccc(Cl)c4)nc32)cc1` the Potency was > 20 µM (inactive). `CN(C)C(=O)c1ccc(-c2cncnc2Nc2ccc(F)cc2)cc1` was tested, and the Potency was > 20 µM (inactive). For `Cn1cc(-c2nc3cncnc3n(Cc3ccc(F)cc3)c2=O)c2ccccc21`, the Potency was > 20 µM (inactive). In the case of `c1cncc(-c2nccc(-n3ccnc3)n2)c1`, the Potency was > 20 µM (inactive). In the case of `COc1ccc(Oc2ncc3nc(CCc4ccccc4)c(=O)n(C[C@H]4CCCO4)c3n2)cc1`, the Potency was > 20 µM (inactive). For `N#Cc1ccc(CN2CCCC3(CCN(C(=O)c4ccco4)CC3)C2)cc1`, the Potency was > 20 µM (inactive). `N#CCCn1c(=O)c(-c2ccc(F)cc2)nc2cnc(N3CCNCC3)nc21` was tested, and the Potency was > 20 µM (inactive).
